This note sets out measurements from PubChem BioAssay.

Values without a mark were called inactive. Calls of active or inactive are those of the source.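 Rule for the calls: active = normalized viability below 100% at a tested concentration; inactive = the rest.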

The first assay can be described thus: drug combination growth inhibition, ovarian cancer – cell-based, oncology-focused library, rucaparib conditional, profiling panel (AID 1508598). Conditions: patient-derived ovarian cancer cells, CellTiter-Glo viability, 144 h; at 0.0195 µM; OCI-C5x cells; with rucaparib 10 µM; stronger effect = lower value; 100% = cells with rucaparib alone. (In general: In ATP-based viability assays light output follows the ATP content of the culture.)
For the compound `Cc1ccc(-c2cc(C(F)(F)F)nn2-c2ccc(S(N)(=O)=O)cc2)cc1`, the viability is 115%.

Consider `CN(CCOc1ccc(CC2SC(=O)NC2=O)cc1)c1ccccn1` (stereo unspecified), for which the viability is 114%.

`CCCCCCNC(=O)n1cc(F)c(=O)[nH]c1=O`: the viability is 114%.

With `O=c1[nH]cc(F)c(=O)[nH]1`, the viability was 129%.

Still in this assay, the particulars now being: patient-derived ovarian cancer cells, CellTiter-Glo viability, 144 h; at 0.0195 µM; OCI-C5x cells; without rucaparib; stronger effect = lower value.
Regarding `Cc1ccc(-c2cc(C(F)(F)F)nn2-c2ccc(S(N)(=O)=O)cc2)cc1`, the viability is 120%.

As for `CN(CCOc1ccc(CC2SC(=O)NC2=O)cc1)c1ccccn1` (stereo unspecified), the viability is 137%.

As to `CCCCCCNC(=O)n1cc(F)c(=O)[nH]c1=O`, the viability is 113%.

Turning to `O=c1[nH]cc(F)c(=O)[nH]1`, the viability is 101%.

The same assay, now with this note: patient-derived ovarian cancer cells, CellTiter-Glo viability, 144 h; at 0.0195 µM; OCI-P5x cells; with rucaparib 20 µM; stronger effect = lower value; 100% = cells with rucaparib alone.
In the case of `Cc1ccc(-c2cc(C(F)(F)F)nn2-c2ccc(S(N)(=O)=O)cc2)cc1`, the viability is 96.2% (active).

With `CN(CCOc1ccc(CC2SC(=O)NC2=O)cc1)c1ccccn1` (stereo unspecified), the viability is 108%.

As to `CCCCCCNC(=O)n1cc(F)c(=O)[nH]c1=O`, the viability was 107%.

Turning to `O=c1[nH]cc(F)c(=O)[nH]1`, the viability was 111%.

The same assay, now with this note: patient-derived ovarian cancer cells, CellTiter-Glo viability, 144 h; at 0.0195 µM; OCI-P5x cells; without rucaparib; stronger effect = lower value.
On to `Cc1ccc(-c2cc(C(F)(F)F)nn2-c2ccc(S(N)(=O)=O)cc2)cc1`, for which the viability was 88.2% (active).

`CN(CCOc1ccc(CC2SC(=O)NC2=O)cc1)c1ccccn1` (stereo unspecified): the viability is 116%.

On to `CCCCCCNC(=O)n1cc(F)c(=O)[nH]c1=O`, for which the viability was 113%.

Take `O=c1[nH]cc(F)c(=O)[nH]1`: the viability was 106%.

The same assay, now with this note: patient-derived ovarian cancer cells, CellTiter-Glo viability, 144 h; at 0.0781 µM; OCI-C5x cells; with rucaparib 10 µM; stronger effect = lower value; 100% = cells with rucaparib alone.
Regarding `Cc1ccc(-c2cc(C(F)(F)F)nn2-c2ccc(S(N)(=O)=O)cc2)cc1`, the viability was 114%.

Turning to `CN(CCOc1ccc(CC2SC(=O)NC2=O)cc1)c1ccccn1` (stereo unspecified), the viability is 106%.

Consider `CCCCCCNC(=O)n1cc(F)c(=O)[nH]c1=O`, for which the viability was 134%.

As for `O=c1[nH]cc(F)c(=O)[nH]1`, the viability is 103%.

Staying with this assay, now noted: patient-derived ovarian cancer cells, CellTiter-Glo viability, 144 h; at 0.0781 µM; OCI-C5x cells; without rucaparib; stronger effect = lower value.
Consider `Cc1ccc(-c2cc(C(F)(F)F)nn2-c2ccc(S(N)(=O)=O)cc2)cc1`, for which the viability was 117%.

With `CN(CCOc1ccc(CC2SC(=O)NC2=O)cc1)c1ccccn1` (stereo unspecified), the viability was 128%.

Consider `CCCCCCNC(=O)n1cc(F)c(=O)[nH]c1=O`, for which the viability was 117%.

With `O=c1[nH]cc(F)c(=O)[nH]1`, the viability is 102%.

Still in this assay, the particulars now being: patient-derived ovarian cancer cells, CellTiter-Glo viability, 144 h; at 0.0781 µM; OCI-P5x cells; with rucaparib 20 µM; stronger effect = lower value; 100% = cells with rucaparib alone.
For `Cc1ccc(-c2cc(C(F)(F)F)nn2-c2ccc(S(N)(=O)=O)cc2)cc1`, the viability is 96.7% (active).

Turning to `CN(CCOc1ccc(CC2SC(=O)NC2=O)cc1)c1ccccn1` (stereo unspecified), the viability is 103%.

`CCCCCCNC(=O)n1cc(F)c(=O)[nH]c1=O`: the viability is 103%.

For the compound `O=c1[nH]cc(F)c(=O)[nH]1`, the viability is 106%.

The assay is the same for the next values; noted with them: patient-derived ovarian cancer cells, CellTiter-Glo viability, 144 h; at 0.0781 µM; OCI-P5x cells; without rucaparib; stronger effect = lower value.
Turning to `Cc1ccc(-c2cc(C(F)(F)F)nn2-c2ccc(S(N)(=O)=O)cc2)cc1`, the viability is 94.3% (active).

For `CN(CCOc1ccc(CC2SC(=O)NC2=O)cc1)c1ccccn1` (stereo unspecified), the viability is 113%.

On to `CCCCCCNC(=O)n1cc(F)c(=O)[nH]c1=O`, for which the viability is 117%.

For the compound `O=c1[nH]cc(F)c(=O)[nH]1`, the viability was 102%.

Staying with this assay, now noted: patient-derived ovarian cancer cells, CellTiter-Glo viability, 144 h; at 0.313 µM; OCI-C5x cells; with rucaparib 10 µM; stronger effect = lower value; 100% = cells with rucaparib alone.
Take `Cc1ccc(-c2cc(C(F)(F)F)nn2-c2ccc(S(N)(=O)=O)cc2)cc1`: the viability is 117%.

For the compound `CN(CCOc1ccc(CC2SC(=O)NC2=O)cc1)c1ccccn1` (stereo unspecified), the viability was 110%.

Take `CCCCCCNC(=O)n1cc(F)c(=O)[nH]c1=O`: the viability was 133%.

Consider `O=c1[nH]cc(F)c(=O)[nH]1`, for which the viability was 121%.

Staying with this assay, now noted: patient-derived ovarian cancer cells, CellTiter-Glo viability, 144 h; at 0.313 µM; OCI-C5x cells; without rucaparib; stronger effect = lower value.
Regarding `Cc1ccc(-c2cc(C(F)(F)F)nn2-c2ccc(S(N)(=O)=O)cc2)cc1`, the viability is 110%.

For `CN(CCOc1ccc(CC2SC(=O)NC2=O)cc1)c1ccccn1` (stereo unspecified), the viability was 148%.

Turning to `CCCCCCNC(=O)n1cc(F)c(=O)[nH]c1=O`, the viability is 112%.

`O=c1[nH]cc(F)c(=O)[nH]1`: the viability is 105%.

Still in this assay, the particulars now being: patient-derived ovarian cancer cells, CellTiter-Glo viability, 144 h; at 0.313 µM; OCI-P5x cells; with rucaparib 20 µM; stronger effect = lower value; 100% = cells with rucaparib alone.
Consider `Cc1ccc(-c2cc(C(F)(F)F)nn2-c2ccc(S(N)(=O)=O)cc2)cc1`, for which the viability was 66.1% (active).

For the compound `CN(CCOc1ccc(CC2SC(=O)NC2=O)cc1)c1ccccn1` (stereo unspecified), the viability was 106%.

Consider `CCCCCCNC(=O)n1cc(F)c(=O)[nH]c1=O`, for which the viability was 101%.

Regarding `O=c1[nH]cc(F)c(=O)[nH]1`, the viability is 99.1% (active).

Still in this assay, the particulars now being: patient-derived ovarian cancer cells, CellTiter-Glo viability, 144 h; at 0.313 µM; OCI-P5x cells; without rucaparib; stronger effect = lower value.
As to `Cc1ccc(-c2cc(C(F)(F)F)nn2-c2ccc(S(N)(=O)=O)cc2)cc1`, the viability was 56.6% (active).

Turning to `CN(CCOc1ccc(CC2SC(=O)NC2=O)cc1)c1ccccn1` (stereo unspecified), the viability was 119%.

In the case of `CCCCCCNC(=O)n1cc(F)c(=O)[nH]c1=O`, the viability is 112%.

Take `O=c1[nH]cc(F)c(=O)[nH]1`: the viability was 100%.

The assay is the same for the next values; noted with them: patient-derived ovarian cancer cells, CellTiter-Glo viability, 144 h; at 1.25 µM; OCI-C5x cells; with rucaparib 10 µM; stronger effect = lower value; 100% = cells with rucaparib alone.
Consider `Cc1ccc(-c2cc(C(F)(F)F)nn2-c2ccc(S(N)(=O)=O)cc2)cc1`, for which the viability is 113%.

As to `CN(CCOc1ccc(CC2SC(=O)NC2=O)cc1)c1ccccn1` (stereo unspecified), the viability is 107%.

Take `CCCCCCNC(=O)n1cc(F)c(=O)[nH]c1=O`: the viability is 129%.

Consider `O=c1[nH]cc(F)c(=O)[nH]1`, for which the viability is 145%.

Still in this assay, the particulars now being: patient-derived ovarian cancer cells, CellTiter-Glo viability, 144 h; at 1.25 µM; OCI-C5x cells; without rucaparib; stronger effect = lower value.
As for `Cc1ccc(-c2cc(C(F)(F)F)nn2-c2ccc(S(N)(=O)=O)cc2)cc1`, the viability was 124%.

As to `CN(CCOc1ccc(CC2SC(=O)NC2=O)cc1)c1ccccn1` (stereo unspecified), the viability is 131%.

`CCCCCCNC(=O)n1cc(F)c(=O)[nH]c1=O`: the viability is 128%.

Regarding `O=c1[nH]cc(F)c(=O)[nH]1`, the viability was 123%.

By viability is commonly meant a read-out of living cells in per cent, often relative to untreated cells.
